Results from PubChem BioAssay (NCI).
This is part of a sample that, as a whole, favours compounds with a hit. Of some 79,000 tested, about 15% had one in any assay. Values without a mark were called inactive. Activity calls are given as the source filed them. Cut-off read from the data, not from the text of the source: active = growth inhibition above about 70%; inactive = the rest.

Test: NCI Yeast Anticancer Drug Screen. Data for the mlh1 strain (AID 171);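 note: 0% = growth of vehicle-treated control cultures of the same strain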
Settings: S. cerevisiae mlh1 strain growth inhibition, active compounds read high
Experimental: Growth inhibition of yeast strains with defined genetic alterations is measured as a screen for potential anti-cancer activity. Selected strains with alterations in DNA damage repair or cell cycle control were exposed to compounds and growth inhibition was measured relative to vehicle treated controls. The strain used in this assay is mlh1

CNC(=O)OCc1c(COC(=O)NC)c(-c2ccc(Cl)cc2)n2c1CCC2
growth inhibition (at 1.2 µM): -61% | growth inhibition (at 3.7 µM): -93% | growth inhibition (at 11.0 µM): -67% | growth inhibition (at 33.0 µM): 10% | growth inhibition (at 100.0 µM): 98% (active)

Cc1cc2cc3cc(C)c(N)cc3nc2cc1N
growth inhibition (at 1.2 µM): -10% | growth inhibition (at 3.7 µM): 3% | growth inhibition (at 11.0 µM): 24% | growth inhibition (at 33.0 µM): 79% (active) | growth inhibition (at 100.0 µM): 95% (active)

Cc1cc(NCCCCCCCCNc2cc(C)nc3cc(N)ccc23)c2ccc(N)cc2n1
growth inhibition (at 1.2 µM): -88% | growth inhibition (at 3.7 µM): -63% | growth inhibition (at 11.0 µM): 92% (active) | growth inhibition (at 33.0 µM): 97% (active) | growth inhibition (at 100.0 µM): 94% (active)

O=C(O)C1CC(c2ccccc2)=NN1c1ccccc1 (stereo not given)
growth inhibition (at 1.2 µM): -31% | growth inhibition (at 3.7 µM): -14% | growth inhibition (at 11.0 µM): -9% | growth inhibition (at 33.0 µM): 8% | growth inhibition (at 100.0 µM): 96% (active)

CC(=O)OC1CCC2(C)C(=CC(C3C=C4CC(OC(C)=O)CCC4(C)C4=C3C3CC5OC6(CCC(C)CO6)C(C)C5C3(C)CC4)C3=C2CCC2(C)C3CC3OC4(CCC(C)CO4)C(C)C32)C1 (stereo not given)
growth inhibition (at 1.2 µM): -1% | growth inhibition (at 3.7 µM): 0% | growth inhibition (at 11.0 µM): 0% | growth inhibition (at 33.0 µM): 12% | growth inhibition (at 100.0 µM): 69%

CC1=NOC(=O)/C1=C/c1ccc2c(c1)OCO2
growth inhibition (at 1.2 µM): 3% | growth inhibition (at 3.7 µM): 1% | growth inhibition (at 11.0 µM): 6% | growth inhibition (at 33.0 µM): 20% | growth inhibition (at 100.0 µM): 26%

CCCCCCCCCCCCCCCCOP(=O)(O)OCC(N)C(=O)O (stereo not given)
growth inhibition (at 1.2 µM): -23% | growth inhibition (at 3.7 µM): -11% | growth inhibition (at 11.0 µM): 53% | growth inhibition (at 33.0 µM): 97% (active) | growth inhibition (at 100.0 µM): 97% (active)

CC12C(=O)OC(=O)C(c3ccccc31)c1ccccc12
growth inhibition (at 1.2 µM): -11% | growth inhibition (at 3.7 µM): -9% | growth inhibition (at 11.0 µM): -7% | growth inhibition (at 33.0 µM): -6% | growth inhibition (at 100.0 µM): -6%
